Assay results: PubChem BioAssay (NCATS)
Results filed as inconclusive are left out. Active and inactive are the calls of the source. Calls follow the shape of the dose curve; as a rule, active = well fitted curve in the direction sought with a large enough effect; inconclusive = small, poorly fitted or top-dose-only effect, or another doubt; inactive = no such curve, though single readings can be large; an effect the other way counts as inactive or inconclusive.

How the values were obtained:
[1] = qHTS of pediatric cancer cell lines to identify multiple opportunities for drug repurposing: Primary screen for MG 63 (6-TG R) cells (AID 1347105); also: nearly all actives have a fitted effect of over 50% in size; also: potency is read from the fitted curve at half-maximal effect
Outline: (§1)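 Viability was measured as metabolically active cells after 48 hours of treatment, read by CellTiter-Glo luminescence. Compounds were tested at multiple final concentrations, giving concentration-response curves.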

[2] = qHTS of pediatric cancer cell lines to identify multiple opportunities for drug repurposing: Primary screen for control Hh wild type fibroblast cells (AID 1347106); also: nearly all actives have a fitted effect of over 55% in size; also: potency is read from the fitted curve at half-maximal effect
Outline: (§2)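 Viability after 48 h compound treatment at 37C, 500-1,000 cells/well, read as ATP luminescence with CellTiter-Glo. Primary screens used 11-point (MIPE, 0.78 nM-46 µM) or 8-point (NPC, 0.59 nM-46 µM) final concentrations; follow-up screens used 11-point dilutions.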

[3] = qHTS of pediatric cancer cell lines to identify multiple opportunities for drug repurposing: Primary screen for Rh30 cells (AID 1347107); also: series mostly up to about 46 µM; nearly all actives have a fitted effect of over 75% in size
Outline: as §2

[4] = qHTS of pediatric cancer cell lines to identify multiple opportunities for drug repurposing: Primary screen for Rh41 cells (AID 1347108); also: nearly all actives have a fitted effect of over 70% in size; also: potency is read from the fitted curve at half-maximal effect
Outline: as §1

[5] = qHTS of pediatric cancer cell lines to identify multiple opportunities for drug repurposing: Confirmatory screen for NB1643 cells (AID 1347109); also: nearly all actives have a fitted effect of over 45% in size
Outline: as §2

[6] = qHTS of pediatric cancer cell lines to identify multiple opportunities for drug repurposing: Confirmatory screen for A673 cells (AID 1347110); also: nearly all actives have a fitted effect of over 65% in size
Outline: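 Cells plated at 500-1,000/well were treated five hours later with multi-point dilutions up to 46 µM final. After two days, CellTiter-Glo was added and luminescence read.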

[7] = qHTS of pediatric cancer cell lines to identify multiple opportunities for drug repurposing: Confirmatory screen for SK-N-MC cells (AID 1347111);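 also: cells exposed to compound for 48 h before the readout; nearly all actives have a fitted effect of over 70% in size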; also: potency is read from the fitted curve at half-maximal effect
Outline: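 SK-N-MC cells at 500-1,000 cells/well in growth media were pre-incubated 5 h, then exposed to compounds at 11-point dilutions for 48 h at 37 degrees C, 5% CO2. Viability was read as CellTiter-Glo luminescence.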

[8] = qHTS of pediatric cancer cell lines to identify multiple opportunities for drug repurposing: Confirmatory screen for DAOY cells (AID 1347114); also: nearly all actives have a fitted effect of over 65% in size
Outline: (§3)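 Viability measured as metabolically active cells via CellTiter-Glo luminescence following 48 hours of compound exposure, 11-point dilutions in confirmatory testing. 500-1,000 cells/well plated 5 hours before dosing; controls were DMSO and 2.3 µM bortezomib.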

[9] = qHTS of pediatric cancer cell lines to identify multiple opportunities for drug repurposing: Confirmatory screen for NB-EBc1 cells (AID 1347115); also: nearly all actives have a fitted effect of over 45% in size
Outline: as §2

[10] = qHTS of pediatric cancer cell lines to identify multiple opportunities for drug repurposing: Confirmatory screen for SJ-GBM2 cells (AID 1347116); also: nearly all actives have a fitted effect of over 60% in size
Outline: as §3

[11] = qHTS of pediatric cancer cell lines to identify multiple opportunities for drug repurposing: Confirmatory screen for BT-37 cells (AID 1347117); also: nearly all actives have a fitted effect of over 55% in size
Outline: as §2

[12] = qHTS of pediatric cancer cell lines to identify multiple opportunities for drug repurposing: Confirmatory screen for TC32 cells (AID 1347118); also: nearly all actives have a fitted effect of over 65% in size; also: potency is read from the fitted curve at half-maximal effect
Outline: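 qHTS, TC32, 48 h drug treatment, CellTiter-Glo luminescence as a proxy for metabolically active cells; primary top concentration 46 µM (MIPE 11-pt, NPC 8-pt); confirmatory 11-pt.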

[13] = qHTS of pediatric cancer cell lines to identify multiple opportunities for drug repurposing: Confirmatory screen for RD cells (AID 1347124);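 also: cells exposed to compound for 48 h before viability readout; nearly all actives have a fitted effect of over 65% in size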
Outline: as §2

[14] = qHTS of pediatric cancer cell lines to identify multiple opportunities for drug repurposing: Confirmatory screen for Rh18 cells (AID 1347125); also: nearly all actives have a fitted effect of over 55% in size
Outline: as §2

[15] = qHTS of pediatric cancer cell lines to identify multiple opportunities for drug repurposing: Confirmatory screen for Saos-2 cells (AID 1347127); also: nearly all actives have a fitted effect of over 60% in size
Outline: as §2

[16] = qHTS of pediatric cancer cell lines to identify multiple opportunities for drug repurposing: Confirmatory screen for OHS-50 cells (AID 1347128);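 also: compound exposure lasted 48 h at 37 degrees C; nearly all actives have a fitted effect of over 55% in size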
Outline: as §2

[17] = qHTS of pediatric cancer cell lines to identify multiple opportunities for drug repurposing: Confirmatory screen for LAN-5 cells (AID 1347113); also: nearly all actives have a fitted effect of over 65% in size
Outline: as §2

[18] = qHTS of pediatric cancer cell lines to identify multiple opportunities for drug repurposing: Confirmatory screen for Rh30 cells (AID 1347126); also: nearly all actives have a fitted effect of over 55% in size
Outline: as §2

Measured: Potency

CCCCS(=O)(=O)N[C@@H](Cc1ccc(OCCCCC2CCNCC2)cc1)C(=O)O
inactive: [1] | [2] | [3] | [4]

Cc1cc(N)c2cc(NC(=O)Nc3ccc4nc(C)cc(N)c4c3)ccc2n1
inactive: [1] | [2] | [3] | [4]

CC[C@@H](CO)NCCN[C@@H](CC)CO
inactive: [1] | [2] | [3] | [4]

CCCCCC=CCC=CCCCCCCCC(=O)OCC
inactive: [1] | [2] | [3] | [4]

COc1cc(N)c(Cl)cc1C(=O)NC1CCN(CCCOc2ccc(F)cc2)CC1OC (stereo not drawn)
inactive: [1] | [2] | [3] | [4]

O=C(Nc1ccc(Cl)c(Cl)c1)C1CC1
inactive: [1] | [2] | [3] | [4]

N[C@@H](CCC(=O)N[C@@H](CS)C(=O)NCC(=O)O)C(=O)O
inactive: [1] | [2] | [3] | [4]

C[C@H](CCC(=O)O)[C@H]1CC[C@H]2[C@@H]3C(=O)C[C@@H]4CC(=O)CC[C@]4(C)[C@H]3CC(=O)[C@]12C
inactive: [1] | [2] | [3] | [4]

N[C@H](Cc1c[nH]c2ccccc12)C(=O)O
inactive: [1] | [2] | [3] | [4]

CNC(=O)CN(CCN(CCN(CC(=O)[O-])CC(=O)NC)CC(=O)[O-])CC(=O)[O-].O.[Gd+3]
inactive: [1] | [2] | [3] | [4]

CCCCc1nc(Cl)c(CO)n1Cc1ccc(-c2ccccc2-c2nn[nH]n2)cc1
inactive: [1] | [2] | [3] | [4]

CC(O)(P(=O)(O)O)P(=O)(O)O
inactive: [1] | [2] | [3] | [4]

CC(C)=CCC1C(=O)N(c2ccccc2)N(c2ccccc2)C1=O
inactive: [1] | [2] | [3] | [4]

C#C[C@]1(OC(C)=O)CC[C@H]2[C@@H]3CCC4=C[C@@H](OC(C)=O)CC[C@@H]4[C@H]3CC[C@@]21C
inactive: [1] | [2] | [3]

C[C@@H](CN(C)C)CN1c2ccccc2Sc2ccccc21
inactive: [1] | [2] | [3]

CCOC(=O)/C=C(C)/C=C/C=C(C)/C=C/c1c(C)cc(OC)c(C)c1C
inactive: [1] | [2] | [3] | [4]

COC(=O)[C@@H]1CC2=CC(=O)CC[C@]2(C)[C@@]23O[C@@H]2C[C@@]2(C)[C@@H](CC[C@@]24CCC(=O)O4)[C@H]13
inactive: [1] | [2] | [3]

Cc1nc2n(c(=O)c1CCN1CCC(c3noc4cc(F)ccc34)CC1)CCC[C@H]2O
inactive: [1] | [2] | [3] | [4]

Cc1ccc(C(=O)C(C)CN2CCCCC2)cc1 (stereo not drawn)
inactive: [1] | [2] | [3] | [4]

CC(=O)Oc1ccc(C(=C2CCCCC2)c2ccc(OC(C)=O)cc2)cc1
inactive: [1] | [2] | [3] | [4]

CCN(CC)CCNC(=O)COc1ccc(Cl)cc1
inactive: [1] | [2] | [3] | [4]

COc1cc2c(cc1OC)[C@@H]1CC(=O)[C@@H](CC(C)C)CN1CC2
inactive: [1] | [2] | [3] | [4]

OC[C@H]1O[C@H](O[C@]2(CCl)O[C@H](CCl)[C@@H](O)[C@@H]2O)[C@H](O)[C@@H](O)[C@H]1Cl
inactive: [1] | [2] | [3] | [4]

CCOC(=O)COc1ccc2c(C)c(CCN(CC)CC)c(=O)oc2c1Cl
inactive: [1] | [2] | [3] | [4]

CN(C)CC/C=C1/c2ccccc2COc2ccc(CC(=O)O)cc21
inactive: [1] | [2] | [3] | [4]

Cc1c(C)n(CCN(C)C)c2ccc(C(=O)OCCN(C)C)cc12
inactive: [1] | [2] | [3] | [4]

COc1cccc2c1C(=O)c1c(O)c3c(c(O)c1C2=O)C[C@@](O)(C(C)=O)C[C@@H]3O[C@H]1C[C@H](N)[C@H](O)[C@H](C)O1
active: [1] 4.22 µM | [2] 16.8 µM | [4] 0.75 µM
inactive: [3]

COc1cc2c(cc1OC)C(=O)C(CC1CCN(Cc3ccccc3)CC1)C2 (stereo not drawn)
inactive: [1] | [2] | [3] | [4]

NCCC(O)(P(=O)(O)O)P(=O)(O)O
inactive: [1] | [2] | [3] | [4]

CCCC(=O)Nc1ccc(OCC(O)CNC(C)C)c(C(C)=O)c1 (stereo not drawn)
inactive: [1] | [2] | [3] | [4]

NCCCC[C@H](N[C@@H](CCc1ccccc1)C(=O)O)C(=O)N1CCC[C@H]1C(=O)O
inactive: [1] | [2] | [3] | [4]

CN(C)CCOc1ccccc1Cc1ccccc1
inactive: [1] | [2] | [3] | [4]

NC(CO)(CO)CO
active: [7] 8.27 µM | [12] 11.7 µM
not listed: [17] | [18]
inactive: all other assays above

C=C1C[C@H]2[C@@H]3C=C(C)C4=CC(=O)CC[C@]4(C)[C@H]3CC[C@]2(C)[C@@]1(OC(C)=O)C(C)=O
active: [7] 2.61 µM | [12] 6.57 µM
not listed: [6] | [8]
inactive: all other assays above

CCCC(=O)O[C@]1(C(=O)CO)CC[C@H]2[C@@H]3CCC4=CC(=O)CC[C@]4(C)[C@H]3[C@@H](O)C[C@@]21C
not listed: [15] | [17]
inactive: all other assays above
